High-throughput results deposited in PubChem BioAssay by National Center for Advancing Translational Sciences (NCATS).
The sample as a whole holds a higher share of hits than the screen did.
nsP2pro primary – blocks chikungunya virus nsP2 protease peptide cleavage | FRET peptide cleavage, nsP2pro, fluorescence 1 h | Potency, µM (top dose mostly 24.9 µM), inactives show top-dose activity change, negative = inhibition, most hits filed as inhibitors | hit rate 1.1% among 31,000; also: nearly all actives have a fitted effect of over 60% in size
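Purified recombinant nsP2pro (150 nM final) in 10 mM Tris-HCl pH 8.0 with 0.01% Tween 20 was preincubated 15 min at room temperature with compound (7 concentrations, up to 25 uM). FRET peptide 2 substrate (2.5 uM final) was then added; fluorescence was read after 1 h.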
nsP2 cell sec – secondary cell-based test for CHIKV nsP2 protease inhibitors. shares compounds with nsP2pro primary. cell-based CHIKV nsP2 protease reporter assay. Potency, µM (top dose mostly 51.1 µM), inactives show top-dose activity change, negative = inhibition, most hits filed as inhibitors. hit rate 10% among 450. AID 1964100; also: nearly all actives have a fitted effect of over 70% in size
NSP2 full ctr – selectivity test for CHIKV nsP2 protease inhibitors: full-length NSP2. shares compounds with nsP2pro primary. Full-length CHIKV NSP2 protease enzymatic counterscreen. Potency, µM (series often up to 50.7 µM), for the others: at the top dose activity change, negative = inhibition, actives largely listed as inhibitors. hit rate 39% among 410. AID 1964101; also: nearly all actives have a fitted effect of over 65% in size
Furin counter – human furin inhibition, counterscreen for nsP2pro inhibitors; shares compounds with nsP2pro primary; Recombinant human furin enzymatic counterscreen, fluorogenic substrate; Potency, µM (series often up to 50.6 µM), without a hit: top-dose activity change, negative = inhibition, hits mostly inhibitors; hit rate 6% among 410; AID 1964102
NS23 peptide cs – selectivity test for CHIKV nsP2 protease inhibitors: endogenous NS2/3 peptide; shares compounds with nsP2pro primary; Purified CHIKV nsP2 protease, endogenous NS2/3 peptide cleavage; Potency, µM (top dose mostly 51 µM), for inactives: top-dose activity change, negative = inhibition, usual class: inhibitors; hit rate 34% among 410; AID 1964103; also: nearly all actives have a fitted effect of over 55% in size
Papain counter – papain protease inhibition, counterscreen for nsP2pro inhibitors; Potency, µM (top dose mostly 51 µM), without a hit: top-dose activity change, negative = inhibition, actives largely listed as inhibitors; purified papain protease activity, enzymatic inhibition; shares compounds with nsP2pro primary; hit rate 5% among 410; AID 1964104
nsP2pro conf qHTS – CHIKV nsP2 protease inhibition, confirmatory qHTS. shares compounds with nsP2pro primary. CHIKV nsP2 protease enzymatic activity, qHTS. Potency, µM (titrated, usually from 25.5 µM), for the others: at the top dose activity change, negative = inhibition, actives largely listed as inhibitors. hit rate 43% among 410. AID 1964105; also: nearly all actives have a fitted effect of over 75% in size
HCV NS3 4A cs – selectivity counter-screen for CHIKV nsP2 protease inhibitors: HCV NS3/4A | hit rate 20% among 410 | shares compounds with nsP2pro primary | HCV NS3/4A protease biochemical counterscreen | Potency, µM (top dose mostly 50.9 µM), hits mostly inhibitors; also: nearly all actives have a fitted effect of over 55% in size
Numbers without * were called inactive; i = inactive; ? = inconclusive; . = not tested or not shown; [ ] = another dose, or the depositor's remark. Calls follow the shape of the full dose curve. % is scaled to controls: 0 for no effect and ±100 for the full control effect; potency is read from the fitted curve at half-maximal effect.

SMILES | nsP2pro primary | others
CC(=O)O[C@@H]1C[C@H](O)[C@@]23CO[C@H](O)[C@]1(C)C2C[C@@H](O)[C@]1(C)C3C(=O)[C@H](OC(C)=O)[C@@]2(C)[C@H](c3ccoc3)C[C@H]3O[C@]321 (stereo not given in full) | -2.2%[10 µM]
Cc1ccc(OCCn2c3c(c4ccccc42)CN(C(=O)C2CCCCC2)CC3)cc1 | -15.8%
CCOC(=O)c1cccc(NC(=O)Nc2nnc(-c3ccncc3)s2)c1 | -6.2%
Cc1ccc(CNc2ncnc3ccc(-c4ccc(CO)o4)cc23)o1 | ? | nsP2 cell sec=13.6%;NSP2 full ctr=17.6%;Furin counter=-10.7%;NS23 peptide cs=i;Papain counter=46.1%;nsP2pro conf qHTS=8.5%;HCV NS3 4A cs=i
Cc1cccc(C(=O)N2CCCC(c3nnnn3-c3ccccc3)C2)c1 (stereo not given) | i
CC(=O)N1CC2(CCCCN2CC2CC2)Cc2ccccc21 (stereo not given) | -10.2%
CNc1nc(Nc2cn(C(C)(C)C#N)nc2C)ncc1C(F)(F)F | -6.9%
CC1(C)CC(=O)c2c(C(F)(F)F)nn(-c3ccc(C(N)=O)c(NC4CCC(OC(=O)CN)CC4)c3)c2C1 (stereo not given) | -0.5%
COCC1CN(Cc2ccc(Br)s2)CC12CCNCC2 (stereo not given) | ? | nsP2 cell sec=?;NSP2 full ctr=?;Furin counter=-14.4%;NS23 peptide cs=?;Papain counter=-2.6%;nsP2pro conf qHTS=?;HCV NS3 4A cs=?
Cc1ccnc(NC(=S)N2CCN(c3cccc([N+](=O)[O-])c3)CC2)c1 | 3.4%
Cc1cc(O)cc(O[C@@H]2O[C@H](CO)[C@@H](O)[C@H](O)[C@H]2O)c1 | 1.8%
O=C(C1CCCN([S+](=O)([O-])c2cccs2)C1)N1CCC(N2CCCC2=O)CC1 (stereo not given) | -4.6%
c1ccc(CNCc2nnc(-c3cc4ccccc4[nH]3)o2)cc1 | 0.2%
CCc1ccc(NCc2cccn2-c2nnc(N3CCCCCC3)s2)cc1 | ? | nsP2 cell sec=?
O=C(O[C@@H]1Cc2c(O)cc(O)cc2O[C@@H]1c1ccc(O)c(O)c1)c1cc(O)c(O)c(O)c1 | ? | nsP2 cell sec=-24.1%;NSP2 full ctr=23.1µM*;Furin counter=-6.3%;NS23 peptide cs=14.6µM*;Papain counter=-25.9%;nsP2pro conf qHTS=?;HCV NS3 4A cs=?
Cc1ccc(CNCc2cccn2-c2nnc(N3CCCC3)s2)cc1 | -6.8%
Cc1cnc(-c2ccccc2C2COC2)nc1NCc1ccc(-c2cccnc2)cc1 | 2.4%
COc1ccc(-c2noc(-c3cccnc3NCc3ccco3)n2)cc1 | ? | nsP2 cell sec=-4.0%
CNC(=O)c1cccc(-c2cnc(Nc3ccc(Cl)cn3)c3c2CCO3)c1 | i
C[C@@H]1CC[C@]2(C)C3(C)CC[C@@]2(OC3=O)[C@@]12C[C@H](c1ccoc1)OC2=O | 2.43µM* | nsP2 cell sec=-11.4%[33.5 µM];NSP2 full ctr=7.15µM*;Furin counter=5.1%[33.5 µM];NS23 peptide cs=?;Papain counter=-8.7%[33.5 µM];nsP2pro conf qHTS=2.2µM*;HCV NS3 4A cs=1.8µM*
O=C(Nc1nnc(-c2ccncc2)s1)Nc1cccc2ccccc12 | i
CN(CC(=O)Nc1ccc(N2CCOCC2)cc1)Cc1ccccc1O | -0.8%
CCOC(=O)c1c(NC(=O)c2nc(S(C)(=O)=O)ncc2Cl)sc(C(C)=O)c1C | ? | nsP2 cell sec=3.66µM*;NSP2 full ctr=?;Furin counter=-12.0%;NS23 peptide cs=4.61µM*;Papain counter=-3.0%;nsP2pro conf qHTS=-95.9%;HCV NS3 4A cs=?
O=C(Cc1cccn1-c1ccc(F)cc1)N1CCCCC1 | -20.2%
O=C(C1CCCN(C2CCN(c3ncccn3)CC2)C1)N1CCOCC1 (stereo not given) | i
SMILES | nsP2pro primary | others
O=C1CC(c2ccccc2)N(C(=O)CNC(=O)c2ccncc2)CCCCCN1 (stereo not given) | 3.0%
C=C(C)[C@H]1CC[C@]2(C(=O)O)CC[C@]3(C)C(CCC4[C@@]5(C)CCC(=O)C(C)(C)C5CC[C@]43C)C12 (stereo not given in full) | 23.6%[10 µM]
O=C(Nc1ccc(OC(F)(F)F)cc1)c1cc2ccccn2n1 | -17.8%
O=C(NC1CCCCC1)O[C@@H]1CO[C@H]2[C@@H]1OC[C@@H]2n1nnnc1SCc1ccco1 | 0.447µM* | nsP2 cell sec=3.0%;NSP2 full ctr=2.91µM*;Furin counter=?;NS23 peptide cs=6.51µM*;Papain counter=-7.6%;nsP2pro conf qHTS=0.895µM*;HCV NS3 4A cs=?
O=C(O)c1ccnc(-c2ccnc(NCC(O)c3ccccc3Cl)n2)c1 (stereo not given) | i
COc1ccc(S(=O)(=O)N2C[C@@H]3C[C@H](C2)c2c(NC(=O)c4ccccc4)ccc(=O)n2C3)cc1 | 3.7%
CC[C@H]1C2C[C@H]3[C@@H]4N(C)c5ccccc5[C@@]45C[C@H](C2[C@H]5O)N3[C@@H]1O (stereo not given in full) | -2.6%
O=C(Cc1ccc(-c2ccc(OCCN3CCOCC3)cc2)cn1)NCc1ccccc1 | -1.1%
C=CC1(C)CC(O)C(C(=C)C(=O)OC)C(O)C1C(=C)CO (stereo not given) | -19.3%
O=C1C=CC2OC(c3ccccc3)C(O)C2O1 (stereo not given) | ? | nsP2 cell sec=?;NSP2 full ctr=?;Furin counter=-4.2%;NS23 peptide cs=?;Papain counter=-9.4%;nsP2pro conf qHTS=?;HCV NS3 4A cs=?
O=C(O)CSc1cc(NS(=O)(=O)c2ccc(Br)cc2)c2ccccc2c1O | 1µM* | nsP2 cell sec=?;NSP2 full ctr=4.11µM*;Furin counter=-17.8%;NS23 peptide cs=1.83µM*;Papain counter=18.3µM*;nsP2pro conf qHTS=0.798µM*;HCV NS3 4A cs=?
COc1ccccc1NC(=O)CCCOc1cc(=O)n(C)c2ccccc12 | -12.8%
CC(C)=CCc1cc(C(O)C2NC(=O)CNC(=O)C(Cc3c[nH]c4ccccc34)NC(=O)C3CCCN3C(=O)CNC(=O)C(C(C)C)NC(=O)CNC2=O)ccc1O (stereo not given) | -4.2%[5.1 µM]
O=C1Nc2ccccc2CN(CC2CC2)C12CCNC2 (stereo not given) | -7.4%[39.2 µM]
COCC(=O)NC[C@H]1CCN(Cc2scnc2C)C[C@H]1N(C)C | -4.4%
O=C(c1ccccc1)N(Cc1ccco1)Cc1cccs1 | -22.0%
Cc1ccc(NS(=O)(=O)c2ccc3[nH]c(=O)[nH]c3c2)cc1C | -0.9%
C[C@@H]1O[C@@H](O[C@H]2CC[C@@]3(C)C(CC[C@@H]4C3CC[C@]3(C)[C@@H](C5=CC(=O)OC5)CC[C@]43O)C2)[C@H](O[C@@H]2O[C@H](CO)[C@@H](O)[C@H](O)[C@H]2O)[C@H](O)[C@H]1O (stereo not given in full) | -7.6%[10 µM]
C=C(C(=O)OC)[C@@H]1CC=C2C=CC(=O)[C@H](C)[C@@]2(C)C1 | -21.0%
CCOC(=O)c1cccc(NCC2=CC(C)(C)Oc3ccc(OC)cc32)c1 | -10.7%
